Mot1-301 SUMO – SUMOylation pathway inhibition by Mot1-301 growth rescue. S. cerevisiae Mot1-301 growth rescue, ATP luminescence, 38.5C; percent above DMSO median, 100 means doubled. growth rescue, % at 18.8 µM. hit rate 1% among 320,000. AID 2716;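 active = every valid replicate shows activation above 250% relative to neutral control wells; inactive = the rest, any valid replicate at or below 250%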;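 also: OY570 slx delta 5 strain wells were the positive control but not used for scaling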
AI-2 QS modul – Vibrio harveyi AI-2 quorum sensing modulation; hit rate 0.4% among 300,000; activity change, % at 7.5 µM; Vibrio harveyi JMH597 AI-2 luminescence/OD600 ratio, 9 h; hits give low values; strain lacks LuxN and CqsS sensors; 0 = neutral-control median; in the data active = activity change below about -75%, passing the limit was not always enough;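 also: luminescence divided by OD600 gain over 9 h not by final OD600 alone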
ALR H2O2 inh – blocks human ALR sulfhydryl oxidase activity; purified ALR, DTT oxidation, H2O2 HRP-luminol luminescence; hit rate 3.8% among 290,000; inhibition, % (test concentration not listed);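 active = mean replicate inhibition above about 79%, with every replicate also reaching it, limit read from the data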
Target sequence (P55789 whole entry, looked up): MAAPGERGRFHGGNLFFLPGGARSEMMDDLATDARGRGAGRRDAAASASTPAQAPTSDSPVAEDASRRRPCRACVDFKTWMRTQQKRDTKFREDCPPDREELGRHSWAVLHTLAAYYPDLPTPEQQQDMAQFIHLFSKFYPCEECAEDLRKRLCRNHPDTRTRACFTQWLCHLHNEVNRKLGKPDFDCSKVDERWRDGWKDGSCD
HIF activator – HIF pathway transcriptional activation | U2OS HRE-luciferase reporter, luminescence; normalized: DMSO 0%, desferrioxamine 100% | activation, % at 7.5 µM (by protocol) | hit rate 0.32% among 300,000 | AID 1910;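 active = mean activation of at least 10% of the iron chelator positive control signal, with at least half of replicates also reaching 10%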
* hit, by the source's call; ? = inconclusive; nt = no result shown. Rows were chosen to be rich in hits. Some 4.8% of all compounds tested hit in one or more screens of this group.

SMILES	Mot1-301 SUMO	AI-2 QS modul	ALR H2O2 inh	HIF activator
C[n+]1c2n(c3ccccc31)N=C(c1ccc(-c3ccccc3)cc1)CS2	7	10	99*	0
O=C(Cc1c(F)cccc1Cl)OCC(=O)c1ccc[nH]1	36	nt	-11	nt
O=C(/C=C/c1cccc(Br)c1)c1ccc2c(c1)OCO2	-2	-5	10	1
COc1ccccc1N1CCN(C(CNC(=O)c2ccco2)c2cccnc2)CC1 (stereo unspecified)	-6	-7	40	0
COc1cccc(/C=N/NC(=O)NC2CCCCC2)c1O	3	4	90*	2
CCCOC(=O)C(C)n1cnc2scc(-c3ccc(C)cc3)c2c1=O (stereo unspecified)	0	33	-1	-1
COc1ccc(N2CCN(Cc3nc4c(c(=O)n(C)c(=O)n4C)n3C(C)C(C)=O)CC2)cc1 (stereo unspecified)	-1	11	89*	0
Nn1c(SCC(=O)Nc2ccc(Oc3ccccc3)cc2)nnc1C1CC1	-12	36	28	nt
Cn1cnnc1SCC(=O)Nc1ncc([N+](=O)[O-])s1	16	nt	54	nt
NC(=O)c1ccsc1NC(=O)COC(=O)C1CCCN1C(=O)c1cccs1 (stereo unspecified)	13	2	97*	2
Cc1cc(C)c(S(=O)(=O)c2cccc(Br)c2C)c(Cl)n1	-20	8	-12	-1
COc1ccccc1-c1nnc(Nc2nc3c(OC)cccc3s2)o1	-1	23	-2	5
CS(=O)(=O)N1CCC(C(=O)Nc2cc(Cl)c(Cl)cc2Cl)CC1	-1	nt	-1	-25
O=C(NCC1CCCO1)C(=O)NCC(c1ccco1)N1CCN(c2ccccc2)CC1 (stereo unspecified)	-1	-15	98*	-1
NCCCCCc1nnc(SCC(=O)Nc2cccc(Cl)c2)o1	-4	21	92*	0
CSc1ccc(-c2nc(CSCC(=O)N3CCOCC3)c(C)o2)cc1	-24	17	98*	1
CC(C)CC(=O)Nc1ccc(Nc2ccccc2)cc1	122	-4	99*	1
CC(C)Cn1c(=O)c(CCC(=O)Nc2ccc(N3CCOCC3)cc2)nc2cc(Cl)ccc21	11	8	-2	0
COc1ccc([C@H]2CC(=O)C=C(c3cccc(C(C)C)c3)C2)cc1OC	-4	nt	-11	nt
COc1cc(OC)cc(C(=O)NCC2CCCN(C(=O)c3csc(C(C)C)n3)C2)c1 (stereo unspecified)	-1	4	-7	0
Cc1ccc(NC(=S)NNC(=O)Nc2ccccc2)cc1	-4	10	97*	1
Cc1ccccc1-c1nc(CS(=O)CC(=O)NC2CCCC2)c(C)o1 (stereo unspecified)	19	11	99*	0
COc1ccc(CCn2c(C)cc(C(=O)COC(=O)c3ccc(NC(=O)CC#N)cc3)c2C)cc1	-14	32	-14	2
Cc1nnc2sc(SCC(=O)Nc3cccc(Cl)c3)nn2c1=O	-2	9	98*	0
CCOC(=O)C1=C(COC(=O)C2CC(=O)N(c3ccccc3F)C2)NC(=O)NC1C (stereo unspecified)	2	nt	-6	nt
SMILES	Mot1-301 SUMO	AI-2 QS modul	ALR H2O2 inh	HIF activator
COc1cc(C(=O)NCC2CCCN2S(=O)(=O)c2cccs2)cc(OC)c1OC (stereo unspecified)	165	29	-2	-5
Cc1cc(C)[n+](Cc2ccccc2)cc1C(N)=O	1	42	-6	21*
C=CCN(CC=C)S(=O)(=O)c1ccc(NC(=S)NC(=O)C2CC2)cc1	3	1	5	0
O=C(NNC(=O)c1cc2ccccc2[nH]1)OCc1ccccc1	14	nt	1	nt
Cc1ccc(S(=O)(=O)N2CCCC2)cc1C(=O)NCCN1CCOCC1	-14	-3	-12	0
COc1cc2cc(C(=O)Nc3ccc4c(c3)OCCO4)[nH]c2cc1OC	-1	-3	-15	1
C=CCN1C(=O)CSC1=Nc1ccc(O)cc1	10	0	99*	0
Cc1[nH]c(=O)[nH]c(=O)c1S(=O)(=O)N1CCN(c2ccccc2F)CC1	7	2	-10	0
CN1C(C(=O)NCc2cccc(C(F)(F)F)c2)CC2Cn3c(nc4cc(Cl)c(Cl)cc43)C21 (stereo unspecified)	277*	13	nt	-1
Cc1nc(NC(=O)CSC2=NCCS2)sc1C(=O)N(C)C	5	16	99*	0
COc1cc(NCc2ccccc2O)c2ncccc2c1	nt	8	nt	0
O=C(CCN1CCCCC1)NNC(=S)NC(=O)c1ccc(Br)cc1	9	27	99*	-1
Cc1ccc(NC(=O)CSc2ccc3c(c2)OCCO3)nc1	-11	27	98*	0
CCc1ccc(NC(=O)COC(=O)CCc2nc3cc(S(=O)(=O)N(CC)CC)ccc3n2C)cc1	1	46	99*	1
CN(Cc1cccs1)C(=O)CSc1nc(N)cc(N)n1	-19	46	41	39*
COc1ccc(CN2CC(=O)N(c3ccc(C)cc3C)C2=S)cc1OC	-10	1	-8	-1
CCC(=O)NC(=S)Nc1ccc(NC(=O)c2cccc([N+](=O)[O-])c2C)cc1	290	0	-2	15*
CN(C)c1ccc(NC(=O)CSCc2nc3c(nnn3Cc3ccc(F)cc3)c(=O)[nH]2)cc1	nt	31	nt	0
Cc1ccc2cc3cc(C(=O)NCCCN4CCCC4=O)oc3nc2c1	-18	7	78*	1
CC(Sc1nc2ncc(Cl)cc2[nH]1)C(=O)NC1(C#N)CCCCC1 (stereo unspecified)	-16	nt	6	nt
O=C(O)CN1C(=O)/C(=C\c2cc(Br)ccc2OCc2ccc(Cl)cc2)SC1=S	11	19	98*	-5
Cc1cc(C)cc(NC(=O)CSc2nc(=O)n(CCN3CCOCC3)c3c2CCCC3)c1	15	7	-18	0
COc1ccc(NC(=O)CSCC(=O)N2CCCc3ccccc32)cc1	-24	28	90*	0
COc1ccc(NC2CCCN(C(=O)C3=NN(C)C(=O)CC3)C2)cc1OC (stereo unspecified)	11	16	98*	0
O=C(NCC(c1ccco1)N1CCN(c2ccccc2F)CC1)c1ccc2c(c1)OCO2 (stereo unspecified)	3	18	-4	-5
COC(=O)c1ccc(NC(=O)CSc2nn3c(=O)c(C)nnc3s2)cc1	2	7	93*	0
CC(C)NC(=S)N/N=C/C1=CCC2CC1C2(C)C (stereo unspecified)	84	21	1	1
CC(C)NC(=S)Nc1c(N)[nH]c(=O)[nH]c1=O	343*	11	12	-1
CC(C)[C@H](NC(=O)c1ccccc1)C(=O)OCC(=O)Nc1ncc(Cl)cc1Cl	-8	nt	-1	nt
COc1ccccc1-[n+]1c(C)cc(/C=C2\Sc3ccccc3N2C)cc1C	19	?	98*	nt

Assay outcomes: PubChem, Broad Institute
